Results: PubChem BioAssay (NCI)
The panel holds about 79,000 compounds, 15% with a hit somewhere; the sample as a whole holds those more often. Active and inactive are the calls of the source. No stated cut-off is given here; in the data, active means growth inhibition above about 70%; inactive means the rest.

Key:
[1] = NCI Yeast Anticancer Drug Screen. Data for the rad52 strain (AID 147);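 further: 0% = growth of vehicle-treated control cultures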; settings: S. cerevisiae rad52 mutant growth inhibition, stronger effect = higher value
Summary of the method: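 Screen used a yeast mutant impaired in DNA repair. After compound exposure, growth was measured. Values reflect inhibition compared with vehicle-treated cells.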

[2] = NCI Yeast Anticancer Drug Screen. Data for the wt1 strain (AID 149);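 further: 0% = growth of vehicle-treated wt1 cultures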; settings: S. cerevisiae wt1 strain (SPY 50644) growth inhibition, stronger effect = higher value
Summary of the method: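 The wt1 strain was treated with compounds, and growth was compared with vehicle-treated cultures to give inhibition.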

[3] = NCI Yeast Anticancer Drug Screen. Data for the rad50EPP+ strain (AID 151);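 further: 0% = growth of vehicle-treated control cultures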; settings: S. cerevisiae rad50 mutant strain, stronger effect = higher value
Summary of the method: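 Exposing the rad50EPP+ strain to each compound, growth was compared with vehicle-only cultures to give inhibition.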

[4] = NCI Yeast Anticancer Drug Screen. Data for the rad50 strain (AID 155);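 further: 0% = growth of vehicle-only cultures of the same strain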; settings: S. cerevisiae rad50 strain growth inhibition, stronger effect = higher value
Summary of the method: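 Cells are treated with compound, grown, and their growth is then scored against vehicle-only cultures of the same repair-deficient yeast strain.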

[5] = NCI Yeast Anticancer Drug Screen. Data for the mec2-1 strain (AID 157); settings: S. cerevisiae mec2-1 strain, stronger effect = higher value
Summary of the method: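 Readout is yeast growth inhibition, normalised to vehicle-treated controls, in the mec2-1 strain exposed to compound.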

[6] = NCI Yeast Anticancer Drug Screen. Data for the rad14 strain (AID 159);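 further: 0% = growth of vehicle-treated control cultures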; settings: S. cerevisiae rad14 strain growth inhibition, stronger effect = higher value
Summary of the method: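 Readout: yeast growth inhibition, referenced to vehicle-only cultures. Strain bears a defined alteration in DNA damage repair.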

[7] = NCI Yeast Anticancer Drug Screen. Data for the sgs1 mgt1 strain (AID 161);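 further: 0% = growth of cultures given vehicle only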; settings: S. cerevisiae sgs1 mgt1 strain, stronger effect = higher value
Summary of the method: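 Yeast cells carrying a defined DNA-repair defect were exposed to test compounds. Growth inhibition was measured relative to vehicle-treated controls.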

[8] = NCI Yeast Anticancer Drug Screen. Data for the CLN2oe strain (AID 163);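 further: 0% = growth of vehicle-only control cultures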; settings: S. cerevisiae CLN2oe strain, stronger effect = higher value
Summary of the method: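 Values reflect how much compound exposure reduced yeast growth, referenced to vehicle-exposed cells. Assay organism is a strain with a defined genetic change affecting cell-cycle control.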

[9] = NCI Yeast Anticancer Drug Screen. Data for the cln2 rad14 strain (AID 165);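 further: 0% = growth equal to vehicle treated cultures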; settings: S. cerevisiae cln2 rad14 strain, stronger effect = higher value
Summary of the method: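 Relative to vehicle controls, growth inhibition of compound-treated cln2 rad14 yeast was recorded.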

[10] = NCI Yeast Anticancer Drug Screen. Data for the bub3 strain (AID 167); settings: S. cerevisiae bub3 mutant strain, stronger effect = higher value
Summary of the method: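 Part of a panel of yeast mutants defective in DNA damage repair or cell cycle regulation. Each strain is grown with compound, and inhibition is calculated relative to solvent-treated cultures.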

[11] = NCI Yeast Anticancer Drug Screen. Data for the wt2 strain (AID 169);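 further: 0% = growth of vehicle-treated yeast cultures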; settings: S. cerevisiae wt2 strain growth inhibition, stronger effect = higher value
Summary of the method: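 Values express reduction in yeast growth under compound treatment, referenced to vehicle-treated cells.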

[12] = NCI Yeast Anticancer Drug Screen. Data for the mlh1 strain (AID 171);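 further: 0% = growth of vehicle-treated control cultures of the same strain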; settings: S. cerevisiae mlh1 strain growth inhibition, stronger effect = higher value
Summary of the method: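 Steps: expose the defined-mutant yeast strain to compound; expose a parallel culture to vehicle; measure growth; express compound effect as inhibition relative to the vehicle culture.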

[13] = NCI Yeast Anticancer Drug Screen. Data for the sgs1 strain (AID 173);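 further: 0% = growth of vehicle-only control cultures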; settings: S. cerevisiae sgs1 mutant, stronger effect = higher value
Summary of the method: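 Treat defined-mutant yeast with compound; measure growth; calculate inhibition relative to vehicle-treated cells.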

[14] = NCI Yeast Anticancer Drug Screen. Data for the mlh1 rad18 strain (AID 175); settings: S. cerevisiae mlh1 rad18 strain growth inhibition, stronger effect = higher value
Summary of the method: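 Test agents were incubated with a yeast strain of defined genotype (DNA damage repair defect). Inhibition of growth was derived by comparison with vehicle-exposed cultures.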

[15] = NCI Yeast Anticancer Drug Screen. Data for the rad18 strain (AID 177); settings: S. cerevisiae rad18 mutant growth inhibition, stronger effect = higher value
Summary of the method: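 A genetically defined yeast mutant impaired in DNA damage repair was treated with test compounds, then its growth was measured against cultures receiving vehicle alone.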

[16] = NCI Yeast Anticancer Drug Screen. Data for the mgt1 strain (AID 153); settings: S. cerevisiae mgt1 mutant growth inhibition, stronger effect = higher value
Summary of the method: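 Genetically defined yeast (mgt1) treated with compound; inhibition of growth expressed against vehicle-treated controls.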

[17] = at 5.0 µM (retest, dose inferred, filed as 0.5)
[18] = at 50.0 µM (retest, dose inferred, filed as 5.0)

Measured: growth inhibition

CC1C(c2ccccc2)SC(=N)N1C (stereo unspecified)
inactive: [1]; at 1.2 µM -1% | [1]; at 3.7 µM -3% | [1]; at 11.0 µM -2% | [1]; at 33.0 µM -1% | [1]; at 100.0 µM -4% | [2]; at 1.2 µM -1% | [2]; at 3.7 µM -1% | [2]; at 11.0 µM -2% | [2]; at 33.0 µM -1% | [2]; at 100.0 µM -1% | [3]; at 1.2 µM -2% | [3]; at 3.7 µM -2% | [3]; at 11.0 µM -2% | [3]; at 33.0 µM 0% | [3]; at 100.0 µM -1% | [4]; at 1.2 µM -2% | [4]; at 3.7 µM -46% | [4]; [17] 0% | [4]; at 11.0 µM -55% | [4]; at 33.0 µM -4% | [4]; [18] 51% | [4]; at 50.0 µM -19.9% | [4]; at 100.0 µM -4% | [5]; at 1.2 µM 0% | [5]; at 3.7 µM -1% | [5]; [17] 6% | [5]; at 11.0 µM -1% | [5]; at 33.0 µM -1% | [5]; [18] 46% | [5]; at 50.0 µM -5.6% | [5]; at 100.0 µM -1% | [6]; at 1.2 µM 1% | [6]; at 3.7 µM 2% | [6]; at 11.0 µM 2% | [6]; at 33.0 µM 3% | [6]; at 100.0 µM 2% | [7]; [17] 12% | [7]; [18] 54% | [7]; at 50.0 µM -5.35% | [8]; at 1.2 µM 4% | [8]; at 3.7 µM 1% | [8]; at 11.0 µM 4% | [8]; at 33.0 µM 4% | [8]; at 100.0 µM -2% | [9]; [17] 1% | [9]; [18] 56% | [9]; at 50.0 µM 23.4% | [10]; at 1.2 µM -3% | [10]; at 3.7 µM -2% | [10]; [17] -2% | [10]; at 11.0 µM -3% | [10]; at 33.0 µM -3% | [10]; [18] -7% | [10]; at 50.0 µM -4.4% | [10]; at 100.0 µM 0% | [11]; at 1.2 µM 1% | [11]; at 3.7 µM 8% | [11]; at 11.0 µM 0% | [11]; at 33.0 µM 0% | [11]; at 100.0 µM 0% | [12]; at 1.2 µM -1% | [12]; at 3.7 µM -2% | [12]; at 11.0 µM 0% | [12]; at 33.0 µM -1% | [12]; at 100.0 µM -1% | [13]; at 1.2 µM -1% | [13]; at 3.7 µM 0% | [13]; at 11.0 µM 1% | [13]; at 33.0 µM 1% | [13]; at 100.0 µM 0% | [14]; [17] 6% | [14]; [18] 52% | [14]; at 50.0 µM -18.4% | [15]; at 1.2 µM -1% | [15]; at 3.7 µM 1% | [15]; at 11.0 µM -2% | [15]; at 33.0 µM -3% | [15]; at 100.0 µM -4%

O=C(CN(c1ccccc1)c1ccccc1)n1nnc2ccccc21
inactive: [1]; at 1.2 µM 18% | [1]; at 3.7 µM 20% | [1]; at 11.0 µM 14% | [1]; at 33.0 µM 39% | [2]; at 1.2 µM 10% | [2]; at 3.7 µM -11% | [2]; at 11.0 µM -19% | [2]; at 33.0 µM 0% | [3]; at 1.2 µM 15% | [3]; at 3.7 µM 7% | [3]; at 11.0 µM 15% | [3]; at 33.0 µM 42% | [16]; at 1.2 µM 6% | [16]; at 3.7 µM -20% | [16]; at 11.0 µM -10% | [16]; at 33.0 µM 9% | [4]; at 1.2 µM -9% | [4]; at 3.7 µM -7% | [4]; [17] -1% | [4]; at 11.0 µM 14% | [4]; at 33.0 µM 28% | [5]; at 1.2 µM -9% | [5]; at 3.7 µM 0% | [5]; [17] -6% | [5]; at 11.0 µM 13% | [5]; at 33.0 µM 23% | [5]; [18] 23% | [7]; [17] -15% | [7]; [18] 36% | [7]; at 50.0 µM 47.7% | [8]; at 1.2 µM 8% | [8]; at 3.7 µM -9% | [8]; at 11.0 µM -9% | [8]; at 33.0 µM 4% | [8]; at 100.0 µM 69% | [9]; [17] -2% | [9]; [18] -29% | [9]; at 50.0 µM 52.2% | [10]; at 1.2 µM -21% | [10]; at 3.7 µM -19% | [10]; [17] -42% | [10]; at 11.0 µM -35% | [10]; at 33.0 µM -19% | [11]; at 1.2 µM -7% | [11]; at 3.7 µM 8% | [11]; at 11.0 µM -6% | [11]; at 33.0 µM 6% | [12]; at 1.2 µM 9% | [12]; at 3.7 µM 6% | [12]; at 11.0 µM 13% | [12]; at 33.0 µM 36% | [14]; [17] -21% | [15]; at 1.2 µM 6% | [15]; at 3.7 µM 14% | [15]; at 11.0 µM 6% | [15]; at 33.0 µM 30%
active: [1]; at 100.0 µM 85% | [2]; at 100.0 µM 82% | [3]; at 100.0 µM 71% | [16]; at 100.0 µM 88% | [4]; [18] 76% | [4]; at 50.0 µM 74.5% | [4]; at 100.0 µM 84% | [5]; at 50.0 µM 78.6% | [5]; at 100.0 µM 85% | [10]; [18] 84% | [10]; at 50.0 µM 74.4% | [10]; at 100.0 µM 76% | [11]; at 100.0 µM 80% | [12]; at 100.0 µM 86% | [14]; [18] 87% | [14]; at 50.0 µM 70.2% | [15]; at 100.0 µM 90%
